# According to PubChem BioAssay (EPA / NIEHS):
# Active and inactive are the calls of the source. Rule for the calls: active = hit-call score of the fitted dose curve at least 0.9, where 1 is the maximum; inactive = score below 0.9.
# Molecular target: Estrogen receptor (Homo sapiens) (UniProt P03372)
# Experiment: CCTE_Deisenroth_AIME_384WELL_LUC_Shift: CCTE's 384-well Estrogen Receptor Transactivation Assay with AIME metabolic competence data shift (ERTA luciferase; difference in metabolism positive and negative), Deisenroth Lab (AID 2284041);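 note: shift is response with S9 minus without S9 so positive means metabolism raised ER signal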
# Method in brief: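 Test chemicals (0.002–200 uM, 10-point) were pre-incubated 2 h with alginate microspheres containing phenobarbital/beta-naphthoflavone-induced male Sprague Dawley rat liver S9 or water, then medium was transferred to VM7Luc4E2 cells for 24 h luciferase readout; shift = S9-positive minus S9-negative normalized response.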
# Sequence of Estrogen receptor (Homo sapiens) (P03372 whole entry, looked up): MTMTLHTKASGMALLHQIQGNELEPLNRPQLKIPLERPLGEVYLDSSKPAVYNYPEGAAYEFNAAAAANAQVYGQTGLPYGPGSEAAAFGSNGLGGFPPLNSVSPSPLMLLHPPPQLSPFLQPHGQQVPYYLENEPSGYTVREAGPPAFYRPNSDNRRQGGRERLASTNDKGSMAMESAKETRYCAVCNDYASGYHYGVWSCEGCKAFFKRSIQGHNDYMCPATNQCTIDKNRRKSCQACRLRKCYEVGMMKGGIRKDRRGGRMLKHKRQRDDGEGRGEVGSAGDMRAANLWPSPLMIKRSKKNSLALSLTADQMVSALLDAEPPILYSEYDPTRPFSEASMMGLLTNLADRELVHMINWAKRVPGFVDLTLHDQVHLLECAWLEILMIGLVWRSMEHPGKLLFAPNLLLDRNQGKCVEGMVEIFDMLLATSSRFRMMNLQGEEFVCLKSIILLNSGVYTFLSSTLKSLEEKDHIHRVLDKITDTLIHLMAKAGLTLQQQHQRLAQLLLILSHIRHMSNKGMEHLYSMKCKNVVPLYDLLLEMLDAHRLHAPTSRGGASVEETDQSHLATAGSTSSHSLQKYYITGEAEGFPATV
Compound,outcome,AC50
CCCC[N+](C)(CCCC)CCCC,inactive,–
CC(=O)c1ccc2ccccc2c1,inactive,–
[Na+],inactive,–
CCCC1CCC(=O)CC1,inactive,–
NC(N)=S,inactive,–
CC(=O)CC(=O)N(C)C,inactive,–
CC(=O)Oc1c(C)c(C)c2c(c1C)CC[C@@](C)(CCC[C@H](C)CCC[C@H](C)CCCC(C)C)O2,inactive,–
CCC(C)COC(=O)CC(C)C (configuration not stated),inactive,–
CC(C)(C)C1CCC(O)CC1 (configuration not stated),inactive,–
O=C1OC2(c3ccc(O)cc3Oc3cc(O)ccc32)c2ccccc21,inactive,–
CCCO,inactive,–
COc1ccc2[nH]cc(CCNC(C)=O)c2c1,inactive,–
CC(=O)C1=C(C)[C@@H]2C[C@@]3(C1)[C@H](C)CC[C@H]3C2(C)C,–,0.848 nM (active)
Cc1cccc(O)c1,inactive,–
CC(C)N(c1ccccc1)C(C)C,inactive,–
CCCCOCCOCCOCCO,inactive,–
CCCCOCCOCCO,inactive,–
CN(C)C(=O)Nc1ccccc1,inactive,–
CC(CCO)CC(C)(C)C (configuration not stated),inactive,–
C=CC(C)CCCC(C)(C)O (configuration not stated),inactive,–
CCCCCCCCCCCCN1CCOCC1,inactive,–
C=C(C)C(N)=O,inactive,–
